Assay [1] can be described thus: NCI Yeast Anticancer Drug Screen. Data for the rad50 strain (AID 155).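 Further: 0% = growth of vehicle-only cultures of the same strain.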 Conditions: S. cerevisiae rad50 strain growth inhibition; at 50.0 µM; hits give high values. The gist of the method: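 A DNA repair-deficient yeast mutant serves as the test organism; compound-induced growth inhibition is calculated against vehicle-treated cells.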
The nature of assay [2]: NCI Yeast Anticancer Drug Screen. Data for the mec2-1 strain (AID 157). Particulars: S. cerevisiae mec2-1 strain, at 50.0 µM, hits give high values. The gist of the method: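 Growth inhibition is read against vehicle-treated controls after compound exposure of the mec2-1 yeast strain, which is defective in DNA damage repair or cell cycle control.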
A short description of assay [3]: NCI Yeast Anticancer Drug Screen. Data for the sgs1 mgt1 strain (AID 161).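 Further: 0% = growth of cultures given vehicle only.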 Particulars: S. cerevisiae sgs1 mgt1 strain, at 50.0 µM, hits give high values. The gist of the method: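 Growth of a repair-deficient yeast mutant was monitored after compound treatment and expressed as inhibition relative to vehicle-treated cultures.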
Assay [4] in a line: NCI Yeast Anticancer Drug Screen. Data for the cln2 rad14 strain (AID 165).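 Further: 0% = growth equal to vehicle treated cultures.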 Particulars: S. cerevisiae cln2 rad14 strain, at 50.0 µM, hits give high values. The gist of the method:
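Growth inhibition, relative to vehicle-treated controls, is the read-out. The test organism is a yeast strain with defined genetic alterations, cln2 rad14.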

A short description of assay [5]: NCI Yeast Anticancer Drug Screen. Data for the bub3 strain (AID 167). Conditions: S. cerevisiae bub3 mutant strain, at 50.0 µM, hits give high values. The gist of the method:
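Inhibition values come from growth of compound-treated mutant yeast normalised to vehicle-treated controls.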

The nature of assay [6]: NCI Yeast Anticancer Drug Screen. Data for the mlh1 rad18 strain (AID 175). Particulars: S. cerevisiae mlh1 rad18 strain growth inhibition; at 50.0 µM; hits give high values. An outline of the steps: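 Cells of a genetically altered yeast strain, deficient in DNA damage repair, were treated with compound. Their growth was then compared with that of vehicle-treated cultures to give inhibition.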

Compounds without any hit were thinned out: in the full panel of roughly 79,000, 15% have a hit. A number with no mark means an inactive call. Activity calls are given as the source filed them. No stated cut-off is given here; in the data, active means growth inhibition above about 70%; inactive means the rest.

In the case of `C/C(CC(=O)Nc1ccc([N+](=O)[O-])cc1)=N/N=C(N)N`, the growth inhibition was -4.25% in assay [1]; -16% in assay [2]; -8.6% in assay [3]; 17.1% in assay [4]; -10.8% in assay [5]; 2.6% in assay [6].
On to `Oc1ccccc1-c1nc2ccccc2s1`, for which the growth inhibition in assay [1] is -0.25%; in assay [2], -37%; in assay [3], 7.85%; in assay [4] it was -2.7%; in assay [5] it was 10.3%; in assay [6], -10.2%.
For `CC(=O)Nc1cccc([N+](=O)[O-])c1`, the growth inhibition in assay [1] is 8.25%; in assay [2] it was -10.3%; in assay [3], 8.65%; in assay [4], -7.85%; in assay [5], -2.7%; in assay [6] it was -19.6%.
On to `CCOC(=O)C(=[N+]=[N-])C(=O)c1cc2ccccc2oc1=O`, for which the growth inhibition was -19.2% in assay [1]; 6.85% in assay [2]; 13.6% in assay [3]; -0.55% in assay [4]; -13.7% in assay [5]; 22.2% in assay [6].
Take `O=C1c2ccccc2C(=O)N1CCc1ncc(-c2ccccc2)[nH]1`: the growth inhibition in assay [1] was -16.4%; in assay [2], 7.85%; in assay [3], -16.1%; in assay [4] it was 12.4%; in assay [5] it was 1.1%; in assay [6] it was 1.9%.
Consider `Clc1cnc(/N=C/c2ccc(/C=N/c3ncc(Cl)cc3Cl)cc2)c(Cl)c1`, for which the growth inhibition in assay [1] was 13%; in assay [2], -21.8%; in assay [3], 6.05%; in assay [4], 10%; in assay [5], -5.8%; in assay [6] it was 16.4%.
With `O=C(Oc1ccc2c(=O)cc(-c3ccccc3)oc2c1OC(=O)c1ccccc1)c1ccccc1`, the growth inhibition in assay [1] was 3%; in assay [2], 7.6%; in assay [3], -0.85%; in assay [4], -3.15%; in assay [5], -14.1%; in assay [6], 3%.
Turning to `CCOC(=O)c1ccc(N=Nc2ccc(N(CCC#N)CCC#N)cc2C)cc1`, the growth inhibition in assay [1] was -47.5%; in assay [2], -50.6%; in assay [3], -27.4%; in assay [4], -4.4%; in assay [5] it was -36.8%; in assay [6], -24.5%.
On to `CCC(=O)c1ccc2c(ccc3ccccc32)c1O`, for which the growth inhibition was -18.3% in assay [1]; -6.8% in assay [2]; -4.15% in assay [3]; -22.1% in assay [4]; 2.85% in assay [5]; -11.6% in assay [6].
With `O=C(O)C1c2ccccc2C(C(=O)O)c2ccccc21` (stereo unspecified), the growth inhibition was -6.4% in assay [1]; -2.25% in assay [2]; -4% in assay [3]; 19.9% in assay [4]; 13% in assay [5]; 31.8% in assay [6].
With `Cc1nc(-c2ccccc2)[nH]c(=O)c1Cc1cc2c(cc1O)OCC2`, the growth inhibition in assay [1] was 21.8%; in assay [2] it was 6.6%; in assay [3] it was 6.9%; in assay [4], -12.2%; in assay [5], -7.85%; in assay [6], 8.4%.
`Clc1ccc(-c2nc3ccccc3cc2N2CCOCC2)cc1`: the growth inhibition in assay [1] is 70.5% (active); in assay [2], 52%; in assay [3], 47.9%; in assay [4], 49.7%; in assay [5], 39.5%; in assay [6] it was 82.5% (active).
In the case of `COc1ccc(C[N+](C)(C)N)cc1OC`, the growth inhibition in assay [1] is -13.8%; in assay [2], -18.2%; in assay [3] it was -21.9%; in assay [4], -9.7%; in assay [5] it was -40.5%; in assay [6], -34.1%.
For the compound `Cc1ccc(O)cc1C(=O)O`, the growth inhibition in assay [1] is -32%; in assay [2], -14.7%; in assay [3], -0.95%; in assay [4] it was 8.05%; in assay [5] it was -3.75%; in assay [6], 5.4%.
Take `O=C(OCC1CCCO1)c1ccccc1Cl` (stereo unspecified): the growth inhibition is 11.8% in assay [1]; -10.2% in assay [2]; -0.95% in assay [3]; -6.6% in assay [4]; 7.2% in assay [5]; 0% in assay [6].
For `O=C(OC1CCCCC1)C(=O)OC1CCCCC1`, the growth inhibition is 3.3% in assay [1]; -2.3% in assay [2]; 1.35% in assay [3]; -37.2% in assay [4]; -5.45% in assay [5]; 14% in assay [6].
As to `CN(C)CCN1N=Nc2cccc3cccc1c23`, the growth inhibition in assay [1] is 43.3%; in assay [2], 18.2%; in assay [3], 10.9%; in assay [4], 19.2%; in assay [5] it was 30.6%; in assay [6], 39.4%.
Consider `CS(=O)(=O)Nc1ccc(NS(C)(=O)=O)cc1`, for which the growth inhibition in assay [1] is 1.6%; in assay [2], 17.5%; in assay [3] it was 4.45%; in assay [4], 1.75%; in assay [5] it was 2.9%; in assay [6] it was -13.2%.
On to `c1ccc(CSC2(SCc3ccccc3)CCCC2)cc1`, for which the growth inhibition in assay [1] was -7.3%; in assay [2], -19.3%; in assay [3], -22.6%; in assay [4], 11.8%; in assay [5], -1.1%; in assay [6] it was -4.45%.
Regarding `COC(=O)NCC(OC(=O)c1cc2c(cc1I)OCO2)C1=CCCCC1` (stereo unspecified), the growth inhibition in assay [1] is 54.5%; in assay [2], 30.1%; in assay [3] it was 37.6%; in assay [4], 29.2%; in assay [5], 48.8%; in assay [6] it was 28.8%.
`COc1cc2oc(=O)ccc2cc1CC=C(C)C`: the growth inhibition in assay [1] is -16.1%; in assay [2], -26.2%; in assay [3], -4.1%; in assay [4] it was -6.35%; in assay [5] it was 2.95%; in assay [6], -21.8%.

Source of the values: PubChem BioAssay (NCI).
